Compound activity: PubChem BioAssay, National Center for Advancing Translational Sciences (NCATS)
KB-3-1 tox: kills parental KB-3-1 adenocarcinoma cells | actives 1.4% (n = 400,000) | KB-3-1 viability, CellTiter-Glo ATP luminescence, 72 h | AID 1347075 | Potency, µM (highest dose often 46.1 µM), usual class: cytotoxic; further: on the % scale 0 is the no-effect control and ±100 the full control effect; nearly all actives have a fitted effect of over 60% in size
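Viability of parental KB-3-1 cells, measured by CellTiter-Glo luminescence, followed a 72 h incubation at 37 °C with pinned compounds in phenol-red-free DMEM containing 10% FBS.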
SW480 rereplic: DNA re-replication induction in SW480 cells; SW480 DNA re-replication, Hoechst DNA content imaging, 48 h; Potency, µM (titrated, usually from 46.1 µM), for inactives: at the highest dose re-replication activation, usual class: activators; actives 1.8% (n = 340,000); further: % of control where 0% means no effect; nearly all actives have a fitted effect of over 55% in size
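Cells (250 per well) received 23 nL compound or DMSO by pin tool and were kept 48 hr at 37 C, 5% CO2. Nuclei were then stained with Hoechst for 40 min and scanned for DNA content.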
MCF10A rerep: inducers of DNA re-replication in MCF 10A breast cells; MCF 10A DNA re-replication, Hoechst nuclear intensity, 48 h; Potency, µM (highest dose often 46.1 µM), for the others: top-dose activity, positive = re-replication, hits mostly activators; actives 2.9% (n = 350,000); AID 624296; further: % of control where 0% means no effect; nearly all actives have a fitted effect of over 50% in size
ELG1 repair inh: ELG1-dependent DNA repair inhibition; HEK293T ELG1-luciferase reporter, luminescence, 16 h; DNA damage induced by 5-fluorouridine; AID 504467; Potency, µM (highest dose often 46.1 µM), for inactives: at the highest dose activity change, negative = inhibition, actives largely listed as inhibitors; actives 2.3% (n = 330,000); further: on the % scale 0 is the no-effect control and ±100 the full control effect; nearly all actives have a fitted effect of over 55% in size
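Reporter activity after DNA damage by 5-fluorouridine is monitored. Compound-treated cells incubate 16 hr at 37 °C, then ONE-Glo is added for 30 min before luminescence reading.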
KB-V1 cytotox: kills drug-selected multidrug resistant KB-V1 cells; Potency, µM (series often up to 46.1 µM), hits mostly cytotoxic; AID 1347076; actives 3.4% (n = 400,000); KB-V1 MDR cells viability, CellTiter-Glo, 72 h; further: on the % scale 0 is the no-effect control and ±100 the full control effect; nearly all actives have a fitted effect of over 60% in size
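Drug-selected KB-V1 cells, grown in DMEM lacking phenol red with 10% FBS, receive compound titrations; after three days at 37 degrees C, surviving cell ATP is quantified by CellTiter-Glo luminescence and responses normalized and curve-fitted.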
Numbers without * were called inactive. The list is not random: actives were taken first. Their share in the collection is about 8.1%. The call rests on the fitted dose curve; in most records, active means well fitted curve in the direction sought with a large enough effect; inconclusive means small, poorly fitted or top-dose-only effect, or another doubt; inactive means no such curve, though single readings can be large; an effect the other way counts as inactive or inconclusive. Potency means the concentration at half of the fitted maximal effect.

Screening O=C(NCCc1ccc(Cl)cc1)c1ccc2nc(N3CCOCC3)sc2c1 returned KB-3-1 tox inactive, SW480 rereplic 4.0%, MCF10A rerep 20.6µM*, ELG1 repair inh 10.8% and KB-V1 cytotox inactive.
`O=C(O)CCn1cnc2onc(-c3cc(F)cc(F)c3)c2c1=O` gave KB-3-1 tox inactive and KB-V1 cytotox inconclusive.
For O=C(Cc1ccc(Cl)cc1)N1CCN(c2ccccc2)CC1 the results were KB-3-1 tox inactive, SW480 rereplic inconclusive, MCF10A rerep 3.2%, ELG1 repair inh -0.9% and KB-V1 cytotox inactive.
For O=C(Nc1nc(-c2ccccc2)cs1)c1ccccc1NS(=O)(=O)c1ccc(F)cc1 the results were KB-3-1 tox 6.51µM*, SW480 rereplic -0.7%, MCF10A rerep 16.4µM*, ELG1 repair inh inconclusive and KB-V1 cytotox 16.4µM*.
For CCOc1cc(NC(=S)NC)c(OCC)cc1NC(=O)c1ccc(OC)cc1 the results were KB-3-1 tox inactive, SW480 rereplic -2.3%, MCF10A rerep 7.1%, ELG1 repair inh 8.7% and KB-V1 cytotox inactive.
O=C1C=C(NCc2ccccc2)c2ccccc2C1=O was read as KB-3-1 tox inconclusive, SW480 rereplic 18.4µM*, MCF10A rerep inconclusive, ELG1 repair inh 11.6µM* and KB-V1 cytotox inconclusive.
Screening CCOC(=O)N1CCN(C(=O)CSCC(=O)Nc2nc(-c3ccc(OC)cc3)cs2)CC1 returned KB-3-1 tox inconclusive, SW480 rereplic 8.9%, MCF10A rerep inconclusive, ELG1 repair inh 0.0% and KB-V1 cytotox 20.6µM*.
O=[N+]([O-])c1cccc(NC(=S)N2CCN(S(=O)(=O)c3ccccc3)CC2)c1 was read as SW480 rereplic -5.5%, MCF10A rerep 1.2% and ELG1 repair inh -6.7%.
`COCCCNC(=O)c1c(N)n(/N=C/c2cccs2)c2nc3ccccc3nc12` gave KB-3-1 tox inactive, SW480 rereplic 7.31µM*, MCF10A rerep inconclusive, ELG1 repair inh inconclusive and KB-V1 cytotox inactive.
`CCCCN1C[C@H](C)[C@@H](CC(=O)Nc2ccc(OC)cc2)C1=O` gave KB-3-1 tox inactive and KB-V1 cytotox inconclusive.
Screening CC/C(=N\NC(=O)CSCc1ccccc1Cl)c1ccc2c(c1)OCCO2 returned KB-3-1 tox inactive, SW480 rereplic -1.2%, MCF10A rerep 0.0%, ELG1 repair inh -22.1% and KB-V1 cytotox inactive.
For O=C(NCC1CCCO1)c1cccc(S(=O)(=O)N(Cc2ccccc2)c2ccccc2)c1 (configuration not stated) the results were KB-3-1 tox inactive, SW480 rereplic -3.8%, MCF10A rerep 19.8%, ELG1 repair inh 1.7% and KB-V1 cytotox 8.2µM*.
Screening COc1cccc(N2CCN(C(=O)C3CCCN(S(=O)(=O)c4ccc(Br)s4)C3)CC2)c1 (configuration not stated) returned KB-3-1 tox inactive and KB-V1 cytotox inactive.
`C[C@H](C[C@H](O)[C@H]1OC1(C)C)C1=C2C[C@H](O)C3[C@@]4(C)CCC(=O)C(C)(C)C4CC[C@]3(C)[C@@]2(C)CC1` (some centres not stated) gave KB-3-1 tox inconclusive, SW480 rereplic inconclusive, MCF10A rerep inconclusive, ELG1 repair inh -17.1% and KB-V1 cytotox 3.66µM*.
`CCOc1cc(-c2nc3ccccc3s2)ccc1O` gave KB-3-1 tox inactive, SW480 rereplic 1.84µM*, MCF10A rerep inconclusive, ELG1 repair inh inconclusive and KB-V1 cytotox inconclusive.
Screening Cc1ccc(O)c(-c2cc(C(=O)Nc3cccnc3)[nH]n2)c1 returned KB-3-1 tox inactive, SW480 rereplic inconclusive, MCF10A rerep inconclusive, ELG1 repair inh inconclusive and KB-V1 cytotox inactive.
Screening CCNC(=O)NC(=O)COC(=O)c1cccc(NS(=O)(=O)/C=C/c2ccccc2)c1 returned KB-3-1 tox inactive, MCF10A rerep 6.2%, ELG1 repair inh -4.7% and KB-V1 cytotox inactive.
`c1ccc2c(CSc3nnc(-c4ccncc4)o3)cccc2c1` gave KB-3-1 tox inactive, SW480 rereplic -0.1%, MCF10A rerep inconclusive, ELG1 repair inh 6.5% and KB-V1 cytotox 14.6µM*.
Screening O=C(CSc1nnc(-c2ccc(Cl)s2)o1)N1CCCc2ccccc21 returned KB-3-1 tox inactive, SW480 rereplic -0.1%, MCF10A rerep 1.2%, ELG1 repair inh 5.1% and KB-V1 cytotox inactive.
Screening CC(C)(C)c1ccc(NC(=O)COC(=O)c2ccc(CN3CCCC3=O)cc2)cc1 returned KB-3-1 tox inactive, SW480 rereplic inconclusive, MCF10A rerep -3.5%, ELG1 repair inh inconclusive and KB-V1 cytotox inconclusive.
`O=C(c1ccccc1)c1cccn1CC(=O)N1CCCCCC1` gave KB-3-1 tox inactive, SW480 rereplic 3.2%, MCF10A rerep -0.7%, ELG1 repair inh 12.6% and KB-V1 cytotox inactive.
Screening CC(Sc1ccc(S(=O)(=O)N2CCN(C)CC2)cn1)C(=O)NC1(C#N)CCCCC1 (configuration not stated) returned KB-3-1 tox inactive, SW480 rereplic 2.0%, MCF10A rerep -1.6%, ELG1 repair inh 17.7% and KB-V1 cytotox inactive.
For Cc1c(C(=O)Nc2nccs2)oc2ccc(F)cc12 the results were KB-3-1 tox inactive, SW480 rereplic 1.6%, MCF10A rerep -3.3%, ELG1 repair inh inconclusive and KB-V1 cytotox inactive.
Screening O=c1c2ccccc2nc(SCc2ccc([N+](=O)[O-])cc2)n1CCCO returned KB-3-1 tox inactive, SW480 rereplic 9.8%, MCF10A rerep 15.9%, ELG1 repair inh inconclusive and KB-V1 cytotox 2.91µM*.
For COc1ccc2c(c1)c1c(c(=O)n(-c3ccc(OC)c(OC)c3)c(=O)n1Cc1ccc(C)cc1)n2C the results were KB-3-1 tox inactive and KB-V1 cytotox inconclusive.
For O=C(Nc1ccccc1)c1ccc2nc(-c3ccco3)c(-c3ccco3)nc2c1 the results were KB-3-1 tox inactive, SW480 rereplic 18.4µM*, MCF10A rerep 11.6µM*, ELG1 repair inh 9.2µM* and KB-V1 cytotox inconclusive.
Screening S=C(N/N=C/c1ccc(Cl)c(Cl)c1)Nc1ccccc1Cl returned KB-3-1 tox 20.6µM*, SW480 rereplic inconclusive, MCF10A rerep 12.2%, ELG1 repair inh inconclusive and KB-V1 cytotox inactive.
For O=C(CCl)N1CCN2C(=O)c3ccccc3C12c1ccc(Cl)cc1 (configuration not stated) the results were KB-3-1 tox inconclusive, SW480 rereplic inconclusive, MCF10A rerep 23.1µM*, ELG1 repair inh 15.9% and KB-V1 cytotox inconclusive.
FC(F)Oc1ccccc1/C=N/Nc1nc2ccccc2o1 was read as KB-3-1 tox inactive, SW480 rereplic 0.7%, MCF10A rerep 3.9%, ELG1 repair inh inconclusive and KB-V1 cytotox inactive.
C/C(=N\Nc1ccc([N+](=O)[O-])cc1)c1ccc(-n2nncc2C)cc1 was read as KB-3-1 tox inactive, SW480 rereplic inconclusive, MCF10A rerep inconclusive, ELG1 repair inh 7.31µM* and KB-V1 cytotox inconclusive.
O=C(O)c1ccc(N2CCCS2(=O)=O)cc1 was read as KB-3-1 tox inactive, SW480 rereplic 3.7%, MCF10A rerep -2.3%, ELG1 repair inh 2.4% and KB-V1 cytotox inactive.
